# DT40 TDP1 no CPT: qHTS for Inhibitors of human tyrosyl-DNA phosphodiesterase 1 (TDP1): qHTS in cells in absence of CPT | DT40 Tdp1-/- hTDP1 cells, no CPT, ATP luminescence, 48 h | Potency, µM (titrated, usually from 46.2 µM), for inactives: at the top dose activity change, negative = growth inhibition, actives largely listed as inhibitors | 420,000 tested, 15% active | AID 686978, 2013; also: potency is read from the fitted curve at half-maximal effect; nearly all actives have a fitted effect of over 55% in size
#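 A cellular qHTS used chicken DT40 cells lacking endogenous Tdp1 but carrying stably transfected human TDP1. Compounds were applied without camptothecin, and cell growth kinetics were judged by ATP-dependent luminescence after ≥48 hr.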
# IL1B secr inh: inflammasome signaling inhibition, IL-1 beta readout; THP-1 LPS/ATP IL-1B secretion, AlphaLISA, 16 h; hits give low values; activity change, % at 57.5 µM; 360,000 tested, 4.7% active; in the data active = activity change below about -50%; inconclusive = mostly about -30% to -49%
#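 THP-1 cells pretreated 1 hr with compounds (up to 57.5 uM final), then stimulated with LPS (250 ng/mL final) plus ATP (1.25 mM final); secreted IL-1B measured by AlphaLISA after 16 hr, decreased signal indicating inhibition.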
# HT1080 IDH1KD tx: toxicity to HT-1080 IDH1 knockdown cells (counter line); Potency, µM (titrated, usually from 46.1 µM), for inactives: top-dose activity, negative = toxicity, most hits filed as cytotoxic; 360,000 tested, 2% active; HT-1080 IDH1 knockdown viability, ATP luminescence, 48 h; AID 686971;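 also: potency is read from the fitted curve at half-maximal effect; 0% = DMSO wells and -100% = cell-free medium wells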
#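 CellTiter-Glo luminescence after 48 h compound exposure at 37 degrees C of IDH1-knockdown HT-1080 cells in 5% FBS RPMI. %Activity scaled between DMSO wells and cell-free media wells, with curves fitted and assigned curve classes.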
# DT40 TDP1 CPT: growth inhibition of DT40 Tdp1-/-;hTDP1 cells with camptothecin (screen for TDP1 inhibitors) | AID 686979 | chicken DT40 Tdp1-/-;hTDP1 cells + 20 nM CPT, ATP luminescence, 48 h | Potency, µM (highest dose often 46.2 µM), inactives show at the top dose activity change, negative = growth inhibition, hits mostly inhibitors | 420,000 tested, 12% active; also: potency is read from the fitted curve at half-maximal effect; nearly all actives have a fitted effect of over 55% in size
#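 Chicken DT40 Tdp1-/- cells stably complemented with human TDP1 were seeded at 400 cells/well in medium containing 20 nM camptothecin, exposed to pin-transferred compounds, and grown at 37 °C for at least 48 hr. Viability was read as ATP luminescence.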
# HT1080NT lethal: kills 2HG-producing HT-1080-NT fibrosarcoma cells; Potency, µM (top dose mostly 46.1 µM), for the others: at the top dose activity, negative = less viability, most hits filed as cytotoxic; 360,000 tested, 1.6% active; AID 686970; HT-1080-NT fibrosarcoma viability, CellTiter-Glo ATP luminescence, 48 h;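 also: NT is the 2HG producing partner of a matched IDH1 knockdown line; potency is read from the fitted curve at half-maximal effect; 0% = DMSO-treated cells and -100% = media-only wells without cells; nearly all actives have a fitted effect of over 55% in size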
#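 Luminescent CellTiter-Glo readout after 48 hours of compound exposure at 37 degrees C defined viability of HT-1080-NT cells. Activity was normalized to DMSO wells and cell-free media wells; concentration-response curves were fitted and assigned curve classes.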
# Starred values were filed as active, the others as inactive; i = inactive; ? = inconclusive; nt = no result shown; ! = not confirmed by another sample; [ ] = another dose, or the depositor's remark. An excerpt weighted towards active compounds, which were near 19% of everything screened. Unless noted, calls follow the shape of the dose curve; as a rule, active = well fitted curve in the direction sought with a large enough effect; inconclusive = small, poorly fitted or top-dose-only effect, or another doubt; inactive = no such curve, though single readings can be large; an effect the other way counts as inactive or inconclusive. Unless noted, % is scaled to controls: 0 for no effect and ±100 for the full control effect.
SMILES,DT40 TDP1 no CPT,IL1B secr inh,HT1080 IDH1KD tx,DT40 TDP1 CPT,HT1080NT lethal
S=C(NN=C(c1ccccc1)c1ccccn1)N(Cc1ccccn1)Cc1ccccn1,0.15µM*,-58*,8.2µM*,0.15µM*,16µM*
Cc1cccc(C)c1-n1nnnc1C(c1ccnc2ccccc12)N1CCCN(C(=O)OC(C)(C)C)CC1 (stereo not given),18µM*,37,?,?,16%
CCOC(=O)c1c(C)[nH]c(CCC(=O)NCc2ccc(N(C)C)cc2)c1C,18µM*,nt,nt,?,nt
CCc1ccc(CNC(=O)c2ccc(CSc3nc4ccncc4n3Cc3ccc(OC)cc3)cc2)cc1,?,nt,nt,23µM*,nt
Nc1nc(N)c(N=O)c(Nc2ccc(Cl)c(Cl)c2)n1,7.3µM*,-7,?,4.1µM*,?
N#C/C(=C\c1ccc(OCCN2CCOCC2)cc1)C(=O)Nc1ccc(S(N)(=O)=O)cc1,6%,-1,19%,-2%,1%
CCCSc1nnc(CNC(=O)C23CC4CC(CC(C4)C2)C3)n1Cc1ccccc1,?,-10,-12%,16µM*,-2%
CC(C)Cn1c(=O)c(C(=O)Nc2ccncc2)c(O)c2ccccc21,4.1µM*,0,0%,2.9µM*,-3%
COc1cc(C)ccc1S(=O)(=O)n1nc(C)cc1C,-24%,14,7%,2%,8%
CCOc1ccc2nc(N(Cc3cccnc3)C(=O)c3cccs3)sc2c1,-5%,nt,nt,2%,nt
COc1ccc(N)c2c1C(=O)c1ccccc1C2=O,?,-85*,-24%,?,-9%
Cc1cc(C)c(C(=O)c2ccc(C(=O)N3CCCCC3)cc2)c(C)c1,-8%,-1,-22%,-25%,4%
COc1ccc(C(=O)NCCOc2cccc(Oc3ccccc3)c2)cc1OC,12µM*,0,-7%,?,-6%
O=C(NCc1ccc(Cl)cc1)C(=O)c1c[nH]c2ccccc12,4%,8,0%,?,-4%
COc1cccc(-n2cc(C(=O)Nc3ccccc3C(N)=O)c3ccccc3c2=O)c1,10µM*,nt,nt,?,nt
O=S(=O)(Nc1ccccc1N1CCCCC1)c1ccccc1,?,38,0%,?,-3%
COc1ccccc1OCC(=O)Nc1oc(-c2ccccc2)c(-c2ccccc2)c1C#N,-20%,6,0%[9.24 µM],-1%,-29%
COc1ccc(-c2csc(C(NC(C)=O)c3ccccc3)n2)cn1 (stereo not given),6%,-1,0%,10%,7%
O=C1CN(C(=O)CNCc2ccccc2)c2ccccc2N1,-7%,-19,5%,4%,0%
BrC(=C\c1ccccc1)/C=N/n1cnnc1,0.58µM*,-13,21µM*,0.29µM*,16µM*
CCCn1c2c(c(=N)c3c1CCC3)CCCC2,5.2µM*,-25,-17%,9.2µM*,-11%
CCc1nc2ccc(C(=O)NCc3ccc(OC)cc3)cn2c1N(CC)CCOC,?,-2,-7%,15µM*,4%
CN(C)S(=O)(=O)c1ccc(Cl)c(C(=O)NNC(=O)c2ccc3c(c2)OCO3)c1,?,-9,0%,-19%,1%
CC(C)c1ccc(NC(=O)c2cc(Br)ccc2Br)cc1,26µM*,-17,0%,?,-11%
Cn1c2c(c(=O)c3ccccc31)C[C@@H](O)C(C)(C)O2,-10%[9.04 µM],nt,nt,-15%[9.04 µM],nt
CCc1cnc2c(c1SCCC(C)C)c(=O)n(C)c(=O)n2C,?,nt,nt,26µM*,nt
O=C(CN1CCN(c2ccccc2O)CC1)Nc1cccnc1Cl,-13%,-10,-7%,-22%,-2%
CON(C)C(=O)CCC1CCCN1C(=O)OC(C)(C)C (stereo not given),-5%,-6,0%,-7%,6%
